Bioassay records from PubChem.
Hits are enriched below; roughly 3.3% of the tested compounds scored in any of these assays.
SMARCA2 act: activators of SMARCA2 function. activation, % at 9.1 µM. actives 1% (n = 370,000). AID 652017. MG213 cells, MMTV-luciferase reporter, dexamethasone, overnight; in the data active means activation above about 7.8%;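 further: 0% = vehicle wells and 100% = reference activator wells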
esBAF inh: blocks esBAF chromatin remodeling in mouse ES cells; Bmi1-luciferase knock-in reporter, 24 h; 100% = twice the neutral-well signal; reporter increase, % at 12.5 µM; actives 2% (n = 350,000); in the data active means activation above about 40%; inconclusive means no clear call, values can overlap the other calls;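 further: 0% = median of the plate's neutral control wells and 100% = double that signal; a rise in the Bmi1 reporter signal indicates esBAF inhibition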
Gli-Sufu antag: antagonists of Gli-Sufu signaling | Sufu-KO-LIGHT fibroblasts, Gli luciferase reporter luminescence | inhibition, % at 5 µM | actives 0.74% (n = 340,000) | AID 588413;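 active means inhibition above about 55%, limit read from the data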;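 further: 0% = DMSO-treated cells and 100% = wells with medium but no cells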
697 NFkB inh: lowers PMA/ionomycin-induced NF-kB signal in 697 B cells; 697 B-cell NF-kB luciferase reporter, 16 h; inhibition, % at 4 µM; actives 0.33% (n = 330,000); in the data active means inhibition above about 35%
Jurkat NFkB inh: lowers PMA/ionomycin-induced NF-kB signal in Jurkat cells; AID 435003; PMA/ionomycin-induced NF-kB luciferase reporter, luminescence; inhibition, % at 4 µM; actives 0.53% (n = 330,000); in the data active means inhibition above about 50%
697 NFkB conf: lowers PMA/ionomycin-induced NF-kB signal in 697 B cells; actives 35% (n = 2,000); 697 B-cell NF-kB luciferase, 16 h; shares compounds with 697 NFkB inh; inhibition, % at 4 µM; in the data active means inhibition mostly above about 28%, no sharp cut-off; inactive means mostly below about 22%
* = called active by the depositor; i = inactive; ? = inconclusive; nt = not tested or not shown.

SMILES	SMARCA2 act	esBAF inh	Gli-Sufu antag	697 NFkB inh	Jurkat NFkB inh	697 NFkB conf
CO[C@@H]1CN(C)C(=O)c2ccc(NC(=O)c3cccc(F)c3)cc2OC[C@H](C)N(CC2CC2)C[C@@H]1C	nt	5	nt	nt	nt	nt
O=C(N[C@H]1CC[C@H](CCn2cc(-c3ccccc3F)nn2)O[C@H]1CO)c1ccc2c(c1)OCO2	nt	-5	nt	nt	nt	nt
COc1ccc(NC(=O)CNC(=O)c2ccco2)cc1	0	29	-18	-5	-17	nt
O=C(NCc1ccccn1)c1cc(-c2ccc(-c3ccccc3)cc2)nc2ccccc12	2	45*	-53	i	-53	i
COc1cc(OC)cc(-c2cc3nc(C)c(CCC(=O)NCc4ccccc4)c(C)n3n2)c1	-11	-67	19	38*	14	45*
CCC(=O)N(C1=C(NC)C(=O)c2ccccc2C1=O)C(C)C	-8	nt	-4	52*	35	47*
COc1ccccc1-c1cn(CC[C@H]2CC[C@H](NS(=O)(=O)c3ccccc3C)[C@@H](CO)O2)nn1	nt	-3	nt	nt	nt	nt
Cc1cc(NC(=O)c2cccc(COc3ccc(Br)cc3)c2)no1	5	10	-139	56*	-21	12
Cc1ccc(NC(=O)c2ccccc2O)cc1	5	20	2	-213	-97	nt
Cc1cccc(N(C)S(=O)(=O)c2nnc(NC(=O)c3ccco3)s2)c1	-1	-5	2	-1	-1	nt
CC(C)Oc1ccc(C(=O)Nc2ccc(N(C)C)cc2)cc1	2	nt	23	45*	-58	36*
COc1cc(CN(C(=O)c2cc3ccccc3oc2=O)C2CCS(=O)(=O)C2)cc(OC)c1OC (stereo not given)	2	33	-1	-8	-2	nt
COC(=O)c1ccc(-c2nc3cc(Cl)c(N)cc3s2)cc1	6	nt	-67	-258	-138	-83
Oc1ccc(N=Nc2ccc3c(c2)OCO3)c2ccccc12	nt	nt	nt	-306	16	-22
Cc1cccc(NC(=S)N(C)C)c1C	-3	-1	7	3	-7	nt
O=C(Nc1nc2ccccc2[nH]1)c1ccc(Cl)cc1	4	-27	-73	-320	-140	-342
CN(C)CCCNC(=O)[C@H]1[C@H](CO)[C@H]2Cn3c(cccc3=O)[C@@H]1N2C(=O)Nc1cc(F)ccc1F	nt	3	nt	nt	nt	nt
C[C@@H]1CN([C@H](C)CO)C(=O)c2cc(-c3ccncc3)cnc2O[C@H]1CN(C)Cc1cccnc1	nt	-2	nt	nt	nt	nt
Cc1ccc(-c2cc(-c3ccccc3)no2)c(O)c1	4	nt	-66	nt	nt	nt
O=c1[nH]c(NC2CCN(S(=O)(=O)c3ccccc3C(F)(F)F)CC2)nc2c1CCCC2	3	5	-14	44*	36	26
COc1ccc(S(=O)(=O)Nc2ccc3c(c2)OCO3)cc1	-1	3	0	-8	-3	nt
CCOc1ccc(-c2noc(CCC(=O)O)n2)cc1	-5	-64	28	62*	27	49*
NS(=O)(=O)c1cccc(NC(=O)c2cc(=O)c3ccccc3o2)c1	0	4	5	16	-17	nt
COc1ccc(/C=C/C(=O)NC(=S)Nc2ccccc2)cc1OC	-2	3	30	-10	-19	nt
O=C(Cc1c(O)c2ccccc2[nH]c1=O)NC1CCCCCC1	-1	3	-11	-5	17	nt
Cc1ccc(-c2noc(-c3cccs3)n2)cc1	3	-30	-91	-307	-146	-240
Cn1cnc(CCNC(=O)C[C@H]2CC[C@H]3[C@@H](COC[C@@H](O)CN3C(=O)C3CC3)O2)c1	nt	1	nt	nt	nt	nt
c1ccc(-c2nnc(-c3ccccn3)c(-c3ccccn3)n2)nc1	1	nt	3	6	2	nt
Cc1nc2cc(-c3ccc(Cl)cc3)nn2c(C)c1CCC(=O)NC(C)c1ccc2c(c1)OCCO2 (stereo not given)	-7	-50	23	37*	34	27*
CO[C@H]1CN(C)C(=O)c2cc(NC(=O)C3CCOCC3)ccc2OC[C@@H](C)N(CC2CC2)C[C@H]1C	nt	-2	nt	nt	nt	nt
